Screen size: about 400,000 compounds; about 3,700 (0.93%) were called active. Another 3% or so got no clear call; they are omitted. The calls are words filed in the database; no cut-off is given here. The entries come from a sample that favours actives as a whole.
These compounds were tested against T1, Vitamin D3 receptor (Homo sapiens) (UniProt P11473) (assay: Inhibitors of the vitamin D receptor (VDR): qHTS. [Related pubchem assays (depositor defined):AID504855]).
T1 sequence (whole entry): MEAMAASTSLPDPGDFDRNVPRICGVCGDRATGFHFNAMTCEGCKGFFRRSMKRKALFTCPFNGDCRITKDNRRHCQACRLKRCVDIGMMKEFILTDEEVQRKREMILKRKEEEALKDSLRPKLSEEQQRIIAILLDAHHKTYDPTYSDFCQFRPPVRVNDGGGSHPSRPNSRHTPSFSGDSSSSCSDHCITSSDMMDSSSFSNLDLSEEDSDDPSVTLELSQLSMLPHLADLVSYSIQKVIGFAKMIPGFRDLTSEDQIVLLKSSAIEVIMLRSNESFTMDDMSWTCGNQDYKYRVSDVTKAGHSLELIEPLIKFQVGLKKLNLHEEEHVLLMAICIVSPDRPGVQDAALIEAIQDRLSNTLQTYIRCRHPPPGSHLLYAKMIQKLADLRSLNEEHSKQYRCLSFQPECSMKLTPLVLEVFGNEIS
Type: functional

| Compound | Potency |
| --- | --- |
| Cl[Te]1(Cl)OCCO1 | 3.16 µM (active) |

— ChEMBL document CHEMBL1201862, “PubChem BioAssay data set” (2004)
